Test results published in PubChem BioAssay (NCI).
The panel holds about 79,000 compounds, 15% with a hit somewhere; the sample as a whole holds those more often. Unmarked numbers belong to inactive results. Activity calls are given as the source filed them. No stated cut-off is given here; in the data, active means growth inhibition above about 70%; inactive means the rest.

Columns and labels:
[1] = NCI Yeast Anticancer Drug Screen. Data for the rad50 strain (AID 155);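 further: 0% = growth of vehicle-only cultures of the same strain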; details: S. cerevisiae rad50 strain growth inhibition; at 50.0 µM; hits give high values
Summary of the method: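 Cells are treated with compound, grown, and their growth is then scored against vehicle-only cultures of the same repair-deficient yeast strain.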

[2] = NCI Yeast Anticancer Drug Screen. Data for the mec2-1 strain (AID 157); details: S. cerevisiae mec2-1 strain, at 50.0 µM, hits give high values
Summary of the method: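 Readout is yeast growth inhibition, normalised to vehicle-treated controls, in the mec2-1 strain exposed to compound.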

[3] = NCI Yeast Anticancer Drug Screen. Data for the sgs1 mgt1 strain (AID 161);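 further: 0% = growth of cultures given vehicle only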; details: S. cerevisiae sgs1 mgt1 strain, at 50.0 µM, hits give high values
Summary of the method: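 Yeast cells carrying a defined DNA-repair defect were exposed to test compounds. Growth inhibition was measured relative to vehicle-treated controls.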

[4] = NCI Yeast Anticancer Drug Screen. Data for the cln2 rad14 strain (AID 165);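 further: 0% = growth equal to vehicle treated cultures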; details: S. cerevisiae cln2 rad14 strain, at 50.0 µM, hits give high values
Summary of the method: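 Relative to vehicle controls, growth inhibition of compound-treated cln2 rad14 yeast was recorded.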

[5] = NCI Yeast Anticancer Drug Screen. Data for the bub3 strain (AID 167); details: S. cerevisiae bub3 mutant strain, at 50.0 µM, hits give high values
Summary of the method: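 Part of a panel of yeast mutants defective in DNA damage repair or cell cycle regulation. Each strain is grown with compound, and inhibition is calculated relative to solvent-treated cultures.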

[6] = NCI Yeast Anticancer Drug Screen. Data for the mlh1 rad18 strain (AID 175); details: S. cerevisiae mlh1 rad18 strain growth inhibition; at 50.0 µM; hits give high values
Summary of the method: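 Test agents were incubated with a yeast strain of defined genotype (DNA damage repair defect). Inhibition of growth was derived by comparison with vehicle-exposed cultures.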

Row | SMILES | growth inhibition [1] [%] | growth inhibition [2] [%] | growth inhibition [3] [%] | growth inhibition [4] [%] | growth inhibition [5] [%] | growth inhibition [6]
1 | CC(C)=CCC[C@@H](C)C1[C@@H](OC2OC(CO)C(O)C(O)C2O)CC2(C)[C@@H]3CC(=O)C4C(C)(C)[C@@H](OC5OC(CO)C(O)C(O)C5O)CC[C@@]45C[C@@]35CC[C@]12C (stereo partly specified) | -17.4 | -40 | -27.1 | -3.15 | -20.8 | -25.4%
2 | COc1ccc(C=Nc2ccc(Cl)cc2)cc1 | -11.5 | -25.2 | 4.45 | -18.7 | 2.55 | 3.55%
3 | N#Cc1nc(CCC(C(=O)O)N2C(=O)c3ccccc3C2=O)oc1N (stereo unspecified) | 3.55 | 15.2 | -12.1 | -0.55 | -9.15 | -46.9%
4 | Nc1ncnc2c1ncn2CCOCC(O)CO (stereo unspecified) | -0.75 | -4.3 | -5.95 | -15.4 | -7.7 | -19.9%
5 | C=C1C(=O)OC2/C=C(/CO)C3(O)CC(O)C(C)(CC(OC(=O)/C(C)=C/C)C12)O3 (stereo unspecified) | 7.2 | -13.9 | 14.9 | 17.4 | 0.85 | -27.2%
6 | O=S1(=O)CCCCc2ccccc21 | 7.35 | -0.75 | 3.75 | -9.35 | 1.85 | -23.2%
7 | CC(=O)Nc1ccc(S(=O)(=O)CO)cc1 | 19.4 | 16.9 | 19.6 | 6.55 | -0.3 | 16.8%
8 | Oc1ccccc1CNCc1nc2ccccc2[nH]1 | -8.1 | -1.7 | -11.6 | -8.7 | -4.4 | 18.6%
9 | O/N=C/c1ccccn1 | -0.95 | -31.9 | -5.6 | 6.85 | -9.5 | 0%
10 | FC(F)(F)c1cc(NC(=S)SCc2ccc(Cl)cc2)ccc1Cl | 22.8 | 8.7 | 16.2 | 14.6 | 13.6 | 11.2%
11 | S=C(NNC(=S)Nc1ccccc1)Nc1ccccc1 | -16.9 | 1.7 | 6.9 | -1.15 | -5.4 | -2.2%
12 | CCCCCCO/N=C\c1c2c(O)c3c(O)c(C)c4c(c3c1O)C(=O)C(C)(O/C=C\C(OC)C(C)C(OC(C)=O)C(C)C(O)C(C)C(O)C(C)/C=C\C=C(\C)C(=O)N2)O4 (stereo unspecified) | 25.2 | 63.4 | 36.6 | 54 | 26.2 | 53.9%
13 | CC(=O)Nc1ccccc1C | 11.9 | -7.1 | -0.55 | -5.65 | 5.2 | 3.05%
14 | CCc1ccc(-n2c(C)nc3[nH]cc(C)c3c2=N)cc1 | -13.6 | -3.35 | -11.9 | -12.3 | -2.65 | -10.4%
15 | CC(=O)c1cccc(NC(=O)Nc2cccc3ccccc23)c1 | 0.45 | 5.7 | 14.9 | 2.75 | 15.7 | 2.7%
16 | CCOC(=O)c1nc[nH]c1C(=O)OCC | 17.5 | -7.25 | -6.1 | 11 | -1.35 | 12%
17 | CC(C)(C)[Si](C)(C)OCC1CCC(n2cnc3c(N)ncnc32)O1 (stereo unspecified) | 19.7 | -3.1 | -6.2 | -4.7 | -1.95 | 6.7%
18 | CCCC(CO)OC(=O)Nc1ccc(-c2ccccc2)cc1 (stereo unspecified) | -7.75 | -1.1 | -2.15 | -56 | 27.4 | 11.9%
19 | NC(=O)C(c1ccccc1)c1ccnc2ccccc12 (stereo unspecified) | 2.05 | 4.5 | 7.9 | 8.05 | 20.4 | -21.2%
20 | O=C1c2ccccc2-c2nc3cc4ccccc4cc3nc21 | 20.1 | 15.6 | 22.5 | 5.85 | 11.4 | 74% (active)
21 | CCOc1cc2c(cnc3c4cc(OC)c(OC)cc4ccc23)cc1OC | -8.6 | -15.2 | -13.5 | -6.25 | -17.9 | -16.6%
